# Laboratory results as given in PubChem BioAssay (NCI).
# “And” between values parts separate entries of the source, which are not always exact repeats. Identical values can stand only once. Compounds without any hit were thinned out: in the full panel of roughly 83,000, 20% have a hit.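 Note: values are percent growth. 100 is the growth of untreated cells, values between 100 and 0 indicate rising inhibition; between -100 and 0 indicates cell death.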 More than one record can exist for a structure, and the calls need not agree. The source made the active and inactive calls.
# Test system: CCRF-CEM leukemia
# Assay: NCI-60 one-dose screen, 48 h (100 = growth as untreated, 0 = no growth, -100 = all killed)
# Settings: 10 µM
# Method: Growth inhibition of the CCRF-CEM human tumor cell line is measured as a screen for anti-cancer activity. Cells are grown in 96 well plates and exposed to the test compound for 48 hours. Compounds are tested at a single concentration, which is 10^-5 M for most compounds. The reported endpoint is percent growth (GI% or GIPRCNT), where numbers from 0 - 100% represent growth inhibition, and numbers from -100% - 0 represent cell death. For example, a value of 40 represents 60% growth inhibition. A value of 0 means no net growth occurred over the course of the experiment. A value of -40 indicates 40% of cells at the beginning of the experiment died by the end of the experiment. A value of -100 means all cells are dead at the end of the experiment.
# NCI-60 Human Tumor Cell Lines Screen was performed using the standard one-dose NCI protocol, which is described in more detail at https://dtp.cancer.gov/discovery_development/nci-60/default.htm.
# Compounds with GIPRCNT values below 10 were considered active. Activity score was based on GIPRCNT using the following formula: […]
# Score is 0 for GIPRCNT values of 100 or above, 50 for GIPRCNT values of 0, and 100 for GIPRCNT values of -100.
row,SMILES,growth
1,Cc1[nH]c(-c2nc3ccccc3[nH]2)c(C)c1C(=O)NC(C)C1CCCCC1 (stereo not given),81.3% (inactive)

# Same assay, conditions: 10 µM unless noted
row,SMILES,growth
1,C#CCN(C)Cc1ccccc1,95.2% (inactive) and 131% (inactive)
2,O=C(Oc1cccc(OC(=O)c2ccccc2)c1)c1ccccc1,80.4% (inactive) and 107% (inactive)
3,CC1=CCC2CC1C2(C)C (stereo not given),121% (inactive) and 114% (inactive)
4,CNc1cc(-c2cccc(OC(F)(F)F)c2)nc2ccc(N3CCCC3)cc12,-36.5% (active) and -23.4% (active) and -0.147% (active)
5,O=C1OC2(c3ccccc31)c1ccc(O)c(O)c1Oc1c2ccc(O)c1O,90.8% (inactive) and 110% (inactive)
6,Cc1ncsc1CCO,39.9% (inactive) and 121% (inactive)
7,CN1C(=O)C(N=Nc2ccc([N+](=O)[O-])cc2)SC1=S (stereo not given),54.5% (inactive) and 40.8% (inactive)
8,c1ccc2cc(C[n+]3ccn(Cc4ccc5ccccc5n4)c3)ccc2c1,10.8% (inactive) and 40.5% (inactive)
9,O=C(CCc1ccc(O)cc1)N/N=C/c1cc(Br)ccc1O,13.3% (inactive)
10,CN(C)c1ccc2nc3ccc(=[N+](C)C)cc-3sc2c1,2.85% (active) and 26.7% (inactive) and 24% (inactive)
11,COc1ccc(CCN(C)CCCC(C#N)(c2ccc(OC)c(OC)c2)C(C)C)cc1OC (stereo not given),95% (inactive) and 86.2% (inactive) and 97.9% (inactive)
12,S=C(S)N1CCCC1,65.5% (inactive) and 70.7% (inactive)
13,CCCCCCCCCCCCCCCc1cc(O)ccc1N,5.23% (active) and -6.89% (active)
14,O=[N+]([O-])c1ccccc1/C=N\Nc1ccccc1,65.1% (inactive) and 50.8% (inactive)
15,NC(=O)C1CC2C=CC1C2 (stereo not given),118% (inactive) and 96.2% (inactive)
16,CCN(CC)CCCC(C)Nc1ccnc2cc(Oc3ccccc3)ccc12 (stereo not given),65.5% (inactive) and 56% (inactive)
17,CC12CCC(CC1)C(C)(C)O2,92.4% (inactive)
18,CCOC(=O)Nc1nc2ccccc2[nH]1,98.9% (inactive) and 27.8% (inactive)
19,CCC(O)c1ccccc1 (stereo not given),103% (inactive) and 92% (inactive)

row,SMILES,growth
1,COc1ccccc1/C=N\N=C(N/N=C/c1ccccc1OC)N/N=C/c1ccccc1OC,39.9% (inactive) and 23.4% (inactive)
2,CC1CCCc2sc3nc(NNC(=O)c4cnccn4)n(-c4ccccc4)c(=O)c3c21 (stereo not given),3.85% (active) and 0.781% (active)
3,OC(COc1cccc2ccccc12)CN1CCN(c2ccc(Cl)cc2)CC1 (stereo not given),83.3% (inactive)
4,O=C(N/N=C/c1cccc2ccccc12)C1CC1,88.3% (inactive)
5,CN(C)c1ccc2nc3ccc(N)cc3[n+](-c3ccccc3)c2c1,24.6% (inactive) and 13.7% (inactive)
6,CC1(C)[C@@H](OC(=O)CCC(=O)O)CC[C@]2(C)[C@H]3C(=O)C=C4[C@@H]5C[C@@](C)(C(=O)O)CC[C@]5(C)CC[C@@]4(C)[C@]3(C)CC[C@@H]12,92.6% (inactive) and -37.2% (active)
7,Cc1ccc(-c2noc(CC(=O)c3ccc([N+](=O)[O-])cc3)n2)cc1,96.7% (inactive)
8,CC(O)(CC(=O)CC(=O)c1ccccc1)c1ccccc1 (stereo not given),95.4% (inactive) and 83% (inactive)
9,CCc1c(CC(=O)O)c2cc(C)ccc2n1Cc1ccc(Cl)cc1,97.4% (inactive) and 106% (inactive)
10,CCN(CC)CCCC(CNc1ccnc2cc(Cl)ccc12)c1ccc(Cl)cc1 (stereo not given),-17.5% (active) and -46.6% (active)
11,Nc1cc2c(cc1N)-c1ccccc1C2,18.9% (inactive) and 30.8% (inactive)
12,OC1CCC(Oc2cccc3cnc(Nc4ccc5nc[nH]c5c4)nc23)CC1 (stereo not given),-14.6% (active) and 15.4% (inactive)
13,O=C(O)c1cc(C(=O)O)cc([N+](=O)[O-])c1,94.9% (inactive)
14,OCc1ccccn1,103% (inactive)
15,O=C(CCl)c1ccc2c(c1)Nc1ccccc1S2,53.7% (inactive) and 50.5% (inactive)
16,CCOc1ccc2c(S(=O)(=O)O)cccc2c1[N+](=O)[O-],90.6% (inactive) and 107% (inactive)
17,Oc1ccccc1/C=N\NC(=S)N/N=C/c1ccccc1O,15.9% (inactive) and 15.1% (inactive)
18,CCN(CC)CCNc1ccc(C)c2sc3ccccc3c(=O)c12 (tested in a mixture with another compound),55.7% (inactive) and 29.3% (inactive)
19,CC(=O)C(/C=N/C(N)=O)=C(/C)O,97.4% (inactive)

# Same assay, conditions: 100 µM
row,SMILES,growth
1,Cc1[nH]c(-c2nc3ccccc3[nH]2)c(C)c1C(=O)NC(C)C1CCCCC1 (stereo not given),-72.7% (active)
